According to PubChem BioAssay (NCI):
About 83,000 compounds went through this panel and 20% of them were active in at least one assay; those are over-represented in the sample as a whole.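 The test compound was applied at a single concentration to cells in 96-well plates for 48 hours, and percent growth was recorded.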 Activity calls are given as the source filed them. The calls were made as follows: active = growth percent below 10; inactive = the rest.

Key:
Assay in all cases: NCI-60 one-dose screen, 48 h (100 = growth as untreated, 0 = no growth, -100 = all killed)
Details in all cases: 10 µM unless noted
SR leukemia = tested on: SR leukemia
OVCAR-8 ovarian = tested on: OVCAR-8 ovarian
OVCAR-5 ovarian = tested on: OVCAR-5 ovarian
OVCAR-4 ovarian = tested on: OVCAR-4 ovarian
SK-OV-3 ovarian = tested on: SK-OV-3 ovarian
IGROV1 ovarian = tested on: IGROV1 ovarian
OVCAR-3 ovarian = tested on: OVCAR-3 ovarian
HS 578T breast = tested on: HS 578T breast
NCI/ADR-RES ovarian = tested on: NCI/ADR-RES ovarian
T-47D breast = tested on: T-47D breast
BT-549 breast = tested on: BT-549 breast
MDA-MB-435 melanoma = tested on: MDA-MB-435 melanoma
SW-620 colon = tested on: SW-620 colon
MCF7 breast = tested on: MCF7 breast
HCC-2998 colon = tested on: HCC-2998 colon
KM12 colon = tested on: KM12 colon
HCT-116 colon = tested on: HCT-116 colon

Measured: growth

O=C1c2cccc3c(-c4ccc(-c5nc6c7ccccc7c7ccccc7c6[nH]5)cc4)ccc(c23)C(=O)N1CCN1CCNCC1
inactive: OVCAR-8 ovarian 20.2% | OVCAR-5 ovarian 108% | SK-OV-3 ovarian 102% | IGROV1 ovarian 72.4% | OVCAR-3 ovarian 91.5% | HS 578T breast 108% | NCI/ADR-RES ovarian 57.8% | T-47D breast 67.5% | BT-549 breast 95.4% | MDA-MB-435 melanoma 100% | SW-620 colon 25.2% | HCC-2998 colon 85.5% | KM12 colon 21.6%
active: SR leukemia 5.99% | OVCAR-4 ovarian -23.2% | MCF7 breast -6.7%

CC(=O)Nc1ccc(C(=O)/C=C/c2ccccc2)cc1
inactive: SR leukemia 49.6% | OVCAR-8 ovarian 75.1% | OVCAR-5 ovarian 94.6% | OVCAR-4 ovarian 99.9% | SK-OV-3 ovarian 105% | IGROV1 ovarian 77% | OVCAR-3 ovarian 77.3% | HS 578T breast 98.8% | NCI/ADR-RES ovarian 94.2% | T-47D breast 74.9% | MDA-MB-435 melanoma 89.1% | SW-620 colon 90.4% | MCF7 breast 24.3% | HCC-2998 colon 88.7%
active: HCT-116 colon 1.2%

COc1ccc(-n2sc(=O)n(Cc3ccc(COC(=O)C(C)c4ccc(CC(C)C)cc4)cc3)c2=O)cc1 (stereo not given)
inactive: OVCAR-8 ovarian 50.1% | OVCAR-5 ovarian 63.6% | OVCAR-4 ovarian 18.3% | SK-OV-3 ovarian 96.1% | IGROV1 ovarian 42.5% | HS 578T breast 77.8% | NCI/ADR-RES ovarian 76.7% | T-47D breast 10.6% | BT-549 breast 52.8% | MDA-MB-435 melanoma 22% | MCF7 breast 17.8% | HCC-2998 colon 83.9%
active: SR leukemia -27.4% | OVCAR-3 ovarian -67.3% | SW-620 colon -12.5%

CCC(O)(C(c1ccccc1)c1ccccn1)C(c1ccccc1)c1ccccn1 (stereo not given)
inactive: SR leukemia 83.8% | OVCAR-8 ovarian 106% | OVCAR-5 ovarian 96.4% | OVCAR-4 ovarian 107% | SK-OV-3 ovarian 94.8% | IGROV1 ovarian 101% | OVCAR-3 ovarian 102% | HS 578T breast 131% | NCI/ADR-RES ovarian 109% | T-47D breast 92.3% | MDA-MB-435 melanoma 117% | SW-620 colon 120% | MCF7 breast 101%

N#Cc1cnn2c(-c3ccc(Cl)cc3)nc(NCCc3ccccc3)nc12
inactive: SR leukemia 83.5% | OVCAR-8 ovarian 88.8% | OVCAR-5 ovarian 101% | OVCAR-4 ovarian 85.7% | SK-OV-3 ovarian 74.5% | IGROV1 ovarian 83.4% | OVCAR-3 ovarian 99.2% | NCI/ADR-RES ovarian 90.1% | T-47D breast 50.9% | BT-549 breast 100% | MDA-MB-435 melanoma 101% | SW-620 colon 98.1% | MCF7 breast 79.7% | HCC-2998 colon 106% | KM12 colon 88%

C=C1C(=O)O[C@H]2[C@H]1CC/C(COC(=O)/C=C\C(=O)NCc1ccc(Cn3c(=O)sn(-c4ccc(OC)cc4)c3=O)cc1)=C\CC[C@@]1(C)O[C@@H]21
inactive: SK-OV-3 ovarian 61.4%
active: SR leukemia -27.3% | OVCAR-8 ovarian 4.05% | OVCAR-5 ovarian -86.8% | OVCAR-4 ovarian -77% | IGROV1 ovarian -97.3% | OVCAR-3 ovarian -88.6% | HS 578T breast -21.3% | NCI/ADR-RES ovarian -16% | T-47D breast -51.6% | BT-549 breast -51.8% | MDA-MB-435 melanoma -65.8% | SW-620 colon -53.6% | MCF7 breast -51.4% | HCT-116 colon -65.5% | HCC-2998 colon -75.7% | KM12 colon -64.5%

Cc1cc(C)on1
inactive: SR leukemia 70.8% | OVCAR-8 ovarian 92.4% | OVCAR-5 ovarian 116% | OVCAR-4 ovarian 98% | SK-OV-3 ovarian 111% | IGROV1 ovarian 110% | HS 578T breast 102% | NCI/ADR-RES ovarian 109% | T-47D breast 94.4% | MDA-MB-435 melanoma 99.5% | SW-620 colon 110% | MCF7 breast 96.6% | HCT-116 colon 110% | HCC-2998 colon 94.5%

CC(C)OC(=O)NNC(=O)c1ccncc1
inactive: SR leukemia 104% | OVCAR-8 ovarian 99.1% | OVCAR-5 ovarian 98.5% | OVCAR-4 ovarian 101% | SK-OV-3 ovarian 106% | IGROV1 ovarian 98% | OVCAR-3 ovarian 93.4% | HS 578T breast 106% | NCI/ADR-RES ovarian 109% | T-47D breast 106% | MDA-MB-435 melanoma 109% | SW-620 colon 98.2% | MCF7 breast 88% | HCT-116 colon 97.5% | HCC-2998 colon 119% | KM12 colon 115%

C=C1C(=O)O[C@H]2[C@H]1CC/C(COC(=O)/C=C\C(=O)NCc1ccc(Cn3c(=O)sn(CCCC)c3=O)cc1)=C\CC[C@@]1(C)O[C@@H]21
inactive: SK-OV-3 ovarian 55.7%
active: SR leukemia -24.7% | OVCAR-8 ovarian 2.61% | OVCAR-5 ovarian -78.9% | OVCAR-4 ovarian -81.8% | IGROV1 ovarian -100% | OVCAR-3 ovarian -80.5% | HS 578T breast -20.4% | NCI/ADR-RES ovarian -9.25% | T-47D breast -39% | MDA-MB-435 melanoma -73.9% | SW-620 colon -45.5% | MCF7 breast -43% | HCT-116 colon -77.5% | HCC-2998 colon -80.3% | KM12 colon -59.7%

CCOC(=O)c1cnn2c(-c3ccc(Cl)cc3)nc(NCc3ccccc3)nc12
active: OVCAR-4 ovarian 5.61% | SW-620 colon 4.94% | MCF7 breast 5.18% | HCT-116 colon -15.5%
inactive: SR leukemia 44.5% | OVCAR-8 ovarian 30.5% | OVCAR-5 ovarian 100% | SK-OV-3 ovarian 112% | IGROV1 ovarian 64.8% | OVCAR-3 ovarian 29.9% | HS 578T breast 79.5% | NCI/ADR-RES ovarian 26.3% | BT-549 breast 101% | MDA-MB-435 melanoma 56.2% | HCC-2998 colon 83.9% | KM12 colon 54%

C=C1C(=O)O[C@H]2[C@H]1CC/C(COC(=O)/C=C\C(=O)NCc1ccc(Cn3c(=O)sn(-c4ccc(C#N)cc4)c3=O)cc1)=C\CC[C@@]1(C)O[C@@H]21
active: SR leukemia -37.6% | OVCAR-8 ovarian -10.9% | OVCAR-5 ovarian -83.9% | OVCAR-4 ovarian -81.1% | IGROV1 ovarian -98.7% | OVCAR-3 ovarian -90.1% | HS 578T breast -24.9% | NCI/ADR-RES ovarian 0.213% | T-47D breast -59.9% | BT-549 breast -57.5% | MDA-MB-435 melanoma -79.6% | SW-620 colon -64% | MCF7 breast -51.8% | HCT-116 colon -55.7% | HCC-2998 colon -79.1% | KM12 colon -71.7%
inactive: SK-OV-3 ovarian 37.8%

OCCCCc1nccc2c1[nH]c1ccccc12
inactive: SR leukemia 140% | OVCAR-8 ovarian 102% | OVCAR-5 ovarian 98.4% | OVCAR-4 ovarian 89.6% | SK-OV-3 ovarian 112% | IGROV1 ovarian 81.9% | OVCAR-3 ovarian 105% | HS 578T breast 106% | NCI/ADR-RES ovarian 108% | T-47D breast 110% | BT-549 breast 57.5% | MDA-MB-435 melanoma 85.7% | SW-620 colon 108% | MCF7 breast 89% | HCT-116 colon 101% | KM12 colon 110%

Nc1ccc(-c2cc3c(Nc4ccc(OCc5cccc(F)c5)c(Cl)c4)ncnc3s2)cc1
active: SK-OV-3 ovarian -2.32%
inactive: SR leukemia 14.5% | OVCAR-8 ovarian 63.1% | OVCAR-5 ovarian 77.9% | OVCAR-4 ovarian 54.8% | IGROV1 ovarian 38.2% | OVCAR-3 ovarian 46.6% | HS 578T breast 77% | NCI/ADR-RES ovarian 50.4% | T-47D breast 15.4% | BT-549 breast 61.2% | MDA-MB-435 melanoma 43.8% | SW-620 colon 74.1% | MCF7 breast 26.2% | HCC-2998 colon 38.6% | KM12 colon 24%

CC(C)(C)OC(=O)N1Cc2cc3ccccc3nc2C1CO (stereo not given)
inactive: SR leukemia 137% | OVCAR-8 ovarian 92.2% | OVCAR-5 ovarian 110% | OVCAR-4 ovarian 96% | SK-OV-3 ovarian 119% | IGROV1 ovarian 92.7% | OVCAR-3 ovarian 101% | HS 578T breast 102% | NCI/ADR-RES ovarian 106% | T-47D breast 103% | BT-549 breast 85% | MDA-MB-435 melanoma 88.1% | SW-620 colon 94.5% | MCF7 breast 90.7% | HCT-116 colon 98.4% | KM12 colon 106%

COc1ccc(Cn2cnc3cc(C(=O)Nc4cccc5ccccc45)ccc32)c(OC)c1
active: SR leukemia -17% [30 µM] | OVCAR-3 ovarian -17.8% [30 µM] | NCI/ADR-RES ovarian 3.4% [30 µM] | MDA-MB-435 melanoma -44.5% [30 µM] | HCC-2998 colon 6.79% [30 µM] | KM12 colon 2.44% [30 µM]
inactive: OVCAR-8 ovarian 14.7% [30 µM] | OVCAR-5 ovarian 16.3% [30 µM] | OVCAR-4 ovarian 44.4% [30 µM] | SK-OV-3 ovarian 31% [30 µM] | IGROV1 ovarian 14.7% [30 µM] | HS 578T breast 29.8% [30 µM] | T-47D breast 59.8% [30 µM] | SW-620 colon 22.7% [30 µM] | MCF7 breast 11.8% [30 µM] | HCT-116 colon 10.3% [30 µM]

N=c1ccn2c(n1)OC1C(O)C(CO)OC12 (stereo not given)
inactive: SR leukemia 181% | OVCAR-8 ovarian 28.8% | OVCAR-5 ovarian 71.2% | OVCAR-4 ovarian 52.4% | SK-OV-3 ovarian 47% | IGROV1 ovarian 12.6% | OVCAR-3 ovarian 67.1% | HS 578T breast 85.2% | NCI/ADR-RES ovarian 31.8% | BT-549 breast 44.9% | MDA-MB-435 melanoma 46.8% | SW-620 colon 41.5% | MCF7 breast 14.9% | HCT-116 colon 18.3%

O=C1/C(=C/c2ccccc2[N+](=O)[O-])COc2ccc(O)c(O)c21
active: SR leukemia 3.56% | OVCAR-5 ovarian -33% | OVCAR-4 ovarian 2.9% | IGROV1 ovarian -6.14% | OVCAR-3 ovarian -63.2% | HS 578T breast -0.42% | NCI/ADR-RES ovarian 5.96% | MDA-MB-435 melanoma -62.2% | SW-620 colon -38.7% | MCF7 breast 6.98% | HCC-2998 colon -46.5% | KM12 colon -3.65%
inactive: OVCAR-8 ovarian 10.3% | SK-OV-3 ovarian 40.8% | T-47D breast 12.4% | BT-549 breast 21.3%

OC(COc1cccc2ccccc12)CN1CCN(c2ccccc2)CC1 (stereo not given)
inactive: SR leukemia 130% | OVCAR-8 ovarian 100% | OVCAR-5 ovarian 102% | OVCAR-4 ovarian 91.9% | SK-OV-3 ovarian 93.7% | IGROV1 ovarian 122% | OVCAR-3 ovarian 105% | HS 578T breast 107% | NCI/ADR-RES ovarian 98% | T-47D breast 86.2% | BT-549 breast 95.3% | MDA-MB-435 melanoma 88.2% | SW-620 colon 102% | MCF7 breast 96.4% | HCT-116 colon 86.9% | KM12 colon 95.3%

CCN(CC)CCOc1ccc(/C(=C(\C)c2ccc(OC)c(F)c2)c2ccc(Cl)cc2)cc1
inactive: SR leukemia 29.8% | OVCAR-8 ovarian 76.7% | OVCAR-5 ovarian 72.9% | OVCAR-4 ovarian 73.1% | SK-OV-3 ovarian 91.1% | IGROV1 ovarian 72.2% | OVCAR-3 ovarian 89% | HS 578T breast 70% | NCI/ADR-RES ovarian 82.3% | MDA-MB-435 melanoma 60.3% | SW-620 colon 63.2% | MCF7 breast 70.3% | HCT-116 colon 46.4% | HCC-2998 colon 78.6% | KM12 colon 19.1%
